tim10-1 inh: inhibits growth of tim10-1 mutant yeast | S. cerevisiae tim10-1 ts strain growth, BacTiter-Glo, 24 h | hit rate 2.2% among 330,000 | inhibition, % at 20 µM;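 active = inhibition of at least 40%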;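 note: mutant grown at 25 °C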
tim23-1 inh: growth inhibitors of tim23-1 mutant yeast. S. cerevisiae tim23-1 growth, BacTiter-Glo luminescence, 24 h. inhibition, % at 20 µM. hit rate 1.3% among 330,000. AID 463212;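 active = growth inhibition of the mutant yeast at or above 50%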;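 note: temperature-sensitive mutant grown at 25 °C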
NALP3 yeast inh: inhibitors of NALP3 inflammasome in yeast; Yeast reconstituted NLRP3/ASC/caspase-1, beta-gal luminescence, 24 h; inhibition, % at 10 µM; hit rate 0.39% among 330,000;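 active = inhibition of 50% or more; inactive = inhibition below 50%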
V-ATPase pH: yeast V-ATPase proton transport regulation by pHLuorin; S. cerevisiae, pHLuorin cytosolic pH fluorescence; response, % at 10 µM; hit rate 0.37% among 350,000; AID 504577; in the data active = response mostly above about 7.3%, no sharp cut-off; inactive = mostly below about 5.4%; note: actives read high
NALP1 yeast inh: blocks the NALP1 inflammasome reconstituted in yeast | S. cerevisiae NALP1/ASC/caspase-1 growth, X-gal OD620, 72 h | inhibition, % at 10 µM | hit rate 0.61% among 280,000 | AID 2071; in the data active = inhibition mostly above about 24%, no sharp cut-off; inactive = mostly below about 32%
TIM10 inh: TIM10 yeast growth inhibition; inhibition, % at 10 µM; S. cerevisiae TIM10 strain growth, BacTiter-Glo luminescence, 24 h; hit rate 1.4% among 330,000;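 active = inhibition of 40% or more at the single tested concentration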;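 note: wild-type TIM10 isogenic control strain grown at permissive 25 °C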
Of the large screens only hits and unclear results are named; the others gave an inactive call. An excerpt weighted towards active compounds, which were near 4.2% of everything screened.

Cc1ccc(-n2c(C)c(C)c3c(NCCO)ncnc32)cc1	none
CCOCCCNC(=O)c1cc2c(=O)n3cccc(C)c3nc2n1C	V-ATPase pH 16.2 (no result: NALP1 yeast inh)
COc1ccc(OCC(N)=O)cc1	NALP1 yeast inh 38.8
CSc1nc(N)nc2c1ncn2CC(=O)N1CCN(c2ccccn2)CC1	none (no result: NALP1 yeast inh)
COc1ccc(C(=O)NCCC2=CCCCC2)cc1[N+](=O)[O-]	NALP1 yeast inh 35.0
CN(C)CCCN(C(=O)CCS(=O)(=O)c1ccccc1)c1nc2cc3c(cc2s1)OCO3	NALP1 yeast inh 49.5
CN(CC(=O)Nc1ccc(F)cc1)C(=O)CSc1nc2ncc(Cl)cc2[nH]1	V-ATPase pH 74.1
O=C(NCCN1CCOCC1)c1ccc(/C=C2\Sc3ccccc3N(Cc3ccccc3F)C2=O)cc1	none
N#C/C(C(N)=O)=C1/SC=C(c2ccccc2)N1c1ccccc1	NALP1 yeast inh 36.6
Cc1ccc(CNC(=O)C(C)C2Sc3ccccc3NC2=O)cc1 (configuration not stated)	none (no result: NALP1 yeast inh)
O=C1c2ccccc2NC(c2ccc(-c3ccc(F)cc3)o2)N1O (configuration not stated)	none (no result: NALP1 yeast inh)
Cc1cc(C(=O)Nc2cccc(O)c2)c(C)o1	NALP1 yeast inh 35.1
Cc1ccc(C(=O)NCC(=O)OC(C)C(=O)Nc2ccc(N3CCOCC3)cc2)s1 (configuration not stated)	none
CCNC(=O)Oc1ccc[nH]c1=O	NALP1 yeast inh 36.8
O=[N+]([O-])c1cc(Br)ccc1NS(=O)(=O)c1ccccc1	none (no result: tim10-1 inh, tim23-1 inh, NALP3 yeast inh, NALP1 yeast inh, TIM10 inh)
N#CC12CCCCC1CC1CCCCC1(C#N)N2Cc1ccccn1 (configuration not stated)	NALP1 yeast inh 37.5
Cc1ccc(O)c(C(=O)CC(=O)c2ccc(Cl)cc2)c1	none (no result: tim10-1 inh, tim23-1 inh, NALP3 yeast inh, TIM10 inh)
CCN(CC)CCCC(C)NC(=O)c1ccc(C(F)(F)F)cc1 (configuration not stated)	none
Cc1noc2ncnc(Oc3cc(Cl)ccc3Cl)c12	NALP1 yeast inh 20.9
CC(=O)N(c1ccc(C(F)(F)F)cc1)S(=O)(=O)c1ccc(N2C(=O)CCC2=O)cc1	NALP1 yeast inh 31.7
COc1cc(/C=C2\N=C(c3c(-c4ccccc4)noc3C)OC2=O)ccc1OC(C)=O	none
C[C@@H]1CN([C@@H](C)CO)C(=O)c2cc(NS(C)(=O)=O)ccc2O[C@@H]1CN(C)S(=O)(=O)c1ccccc1	none (no result: NALP1 yeast inh)
CSc1ccc(CN2CCC(C(=O)NCc3ccc(C)cc3)CC2)cc1	NALP1 yeast inh 25.0
CCOc1ccccc1N1CCN(S(=O)(=O)c2ccc(F)c(F)c2)CC1	NALP1 yeast inh 40.0
N/C(=N\OC(=O)COc1ccc(Br)cc1Cl)c1ccccn1	V-ATPase pH 22.3
CCOC(=O)C(=O)N=Nc1c(O)n(C)c2ccccc12	none
COc1ccc(S(=O)(=O)N2CCC(O)(c3ccc(Cl)cc3)CC2)cc1OC	V-ATPase pH 17.1
CC(=O)c1ccc(-c2ccc(C(=O)NC3CCCCCC3)o2)cc1	none
CC(C)(C)N(Cc1ccccc1)C(=O)CN1C(=O)NC2(CCCCCC2)C1=O	none (no result: NALP1 yeast inh)
Clc1ccc(OCCCNCc2ccccc2)c2ccccc12	NALP1 yeast inh 50.1
CCOc1ccccc1/C=C(\C#N)C1=CCCC1	none
O=C(C1=C[C@H](c2coc3ccccc3c2=O)C[C@H](OCc2ccc(CO)cc2)O1)N1CCN(Cc2ccc3c(c2)OCO3)CC1	NALP1 yeast inh 20.5
O=C(NC1CCCCC1)N1CCN(C(c2ccccc2)c2ccccc2)CC1	NALP1 yeast inh 41.0
COc1ccc(NC(C)=O)cc1NC(=O)CN1CCN(S(=O)(=O)c2ccc(C(C)C)cc2)CC1	V-ATPase pH 18.8
O=C(CSc1nc2ccccc2o1)Nc1ccc(N2CCOCC2)cc1	NALP1 yeast inh 27.9
O=C(NC(=S)Nc1cccnc1)c1cc2ccccc2o1	NALP1 yeast inh 47.2
O=C(NCc1ccco1)c1cccs1	NALP1 yeast inh 28.9
CC(OC(=O)c1cc(=O)[nH]c2ccccc12)C(=O)Nc1ccccc1F (configuration not stated)	none (no result: NALP1 yeast inh)
COc1ccc2c(=O)cc(CO)oc2c1	none (no result: NALP1 yeast inh)
O=C(N/C(=C\c1cn(-c2ccccc2)nc1-c1ccccc1)C(=O)N1CCOCC1)c1ccccc1	none (no result: V-ATPase pH)
CCCCNc1nc(-c2ccccc2)nc(-n2ccnc2)n1	NALP1 yeast inh 44.0
Cc1ccc(-c2cc(N)n(-c3ccc(F)cc3)n2)cc1	NALP1 yeast inh 28.7
CC(C)c1cc(C(=O)Nc2cccc(Cl)c2)no1	none
CN(CC(=O)Nc1cccc(C(F)(F)F)c1)C1=NS(=O)(=O)c2ccccc21	V-ATPase pH 13.2 (no result: NALP1 yeast inh)
O=C(NCCc1ccc([N+](=O)[O-])cc1)c1ccccc1	NALP1 yeast inh 34.0
Nc1ccc(C(=O)N/N=C/c2cccc(Oc3ccccc3)c2)cc1	none
C=CCNC(=O)C1COc2ccccc2O1 (configuration not stated)	none

Bioassay records (PubChem BioAssay)
